Potency and activity change, negative = inhibition data for 39 molecules are collected here from PubChem BioAssay AID2158 (National Center for Advancing Translational Sciences (NCATS), 2009).

Where “and” joins values, the source holds several entries; their conditions need not be identical. Equal entries are not always repeated. Inconclusive results are not listed. Some compounds were tested as several samples or in several runs, with calls that do not always agree. A number with no mark means an inactive call. Calls of active or inactive are those of the source. Calls come from the whole dose curve; as a rule, active = well fitted inhibition curve with a large enough effect; inconclusive = small, poorly fitted or top-dose-only effect; inactive = no such curve, though single readings can be large or run the other way.
Potency is the fitted concentration of half-maximal effect.

The target of this assay is Cruzipain (Trypanosoma cruzi) (UniProt P25779). Nature of the assay: Confirmation qHTS Assay for Inhibitors of Cruzain.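 For activity change, negative = inhibition: plate controls were uninhibited enzyme control for no effect and buffer wells lacking enzyme for full effect.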 Note: nearly all actives have a fitted effect of over 40% in size. The note with it: purified cruzain, Z-FR-AMC fluorescence, 0.01% Triton. The method in brief: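 Purified cruzain, 1.5 nM, pre-incubated 15 min at room temperature with compound in 100 mM sodium acetate pH 5.5, 5 mM DTT, 0.01% Triton X-100. Then 2 uM Z-FR-AMC added; AMC fluorescence (ex 360/em 450 nm) increase over 60 s gave reaction progress.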
Cruzipain (Trypanosoma cruzi), sequence (P25779 123-467 limits assumed): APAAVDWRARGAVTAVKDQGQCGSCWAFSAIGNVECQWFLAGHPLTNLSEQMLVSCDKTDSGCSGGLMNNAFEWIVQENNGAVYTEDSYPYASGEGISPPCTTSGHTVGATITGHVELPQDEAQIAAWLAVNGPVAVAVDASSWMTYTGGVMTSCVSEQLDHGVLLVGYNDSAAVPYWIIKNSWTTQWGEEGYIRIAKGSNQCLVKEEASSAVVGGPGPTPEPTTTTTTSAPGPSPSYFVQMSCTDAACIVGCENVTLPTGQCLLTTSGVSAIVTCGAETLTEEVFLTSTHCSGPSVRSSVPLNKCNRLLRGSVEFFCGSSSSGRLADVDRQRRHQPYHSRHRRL
(In general: In qHTS, concentration-response curves come from the screen itself.)
In the case of `N#Cc1nc(Nc2ccc(Br)cc2)nc(NC2CCCC2)n1`, the Potency was 0.501 µM (active).

Turning to `Cc1ccc2[nH]c(=O)c(CN(Cc3cccs3)Cc3nnnn3Cc3ccco3)cc2c1`, the activity change, negative = inhibition was -23%.

Turning to `COc1cc(-c2nn3c(-c4cc(-c5ccccc5)n[nH]4)nnc3s2)cc(OC)c1OC`, the activity change, negative = inhibition was -7.01%.

Consider `O=C(CNC(=O)c1cccc2ccccc12)OC(C(=O)Nc1cc(C(F)(F)F)ccc1Cl)c1ccccc1` (stereo not given), for which the Potency was 12.6 µM (active).

For `Cc1ccccc1OCCCn1c(CCNC(=O)C2CCCCC2)nc2ccccc21`, the Potency is 1 µM (active).

Turning to `Cn1nc(-c2ccc(F)cc2)nc2c(=O)n(C)c(=O)nc1-2`, the Potency was 0.631 µM (active).

As to `Cc1ccc(OCCCCn2c(CCNC(=O)C3CCCCC3)nc3ccccc32)cc1`, the Potency was 1.12 µM (active).

With `N#Cc1nc(Nc2cccc(Cl)c2)c2ncn(C3CCCC3)c2n1`, the Potency was 0.0501 µM (active).

In the case of `CCNc1nc(C#N)nc(N2CCCCC2)n1`, the Potency is 5.01 µM (active).

Take `CC(=O)OC1(C(F)(F)F)Oc2ccccc2NC1=O` (stereo not given): the Potency was 2.82 µM (active).

Turning to `CCC(C)[C@@H](N)C(=O)N/N=C/c1ccc2ncccc2c1` (stereo not given in full), the Potency was 22.4 µM (active).

On to `CSCC[C@H](NC(=O)COc1ccc(Cl)cc1Cl)c1nc2ccccc2[nH]1`, for which the Potency was 2.82 µM (active).

With `COc1ccc(S(=O)(=O)NC2CCN(C#N)CC2)cc1`, the activity change, negative = inhibition is -4.94%.

`CN(C)c1nc(C#N)nc(N2CCOCC2)n1`: the Potency was 10 µM (active) and 8.91 µM (active).

For `N#Cc1nc(Nc2cc(F)cc(Cl)c2)nc(NC2CCCC2)n1`, the Potency was 0.141 µM (active).

On to `O=C(NCc1nnc(-c2cc3ccccc3[nH]2)o1)c1ccccc1`, for which the activity change, negative = inhibition is -2.11%.

With `Cc1cc(=O)oc2cc(OCC(=O)N3CCOCC3)ccc12`, the Potency is 8.91 µM (active).

Turning to `CC(C)(C)c1ccc(C(=O)NCC(=O)OC(C(=O)Nc2cc(C(F)(F)F)ccc2Cl)c2ccccc2)cc1` (stereo not given), the activity change, negative = inhibition was -14%.

As for `Cc1ccccc1NC(=O)CSc1nnc(-c2ccco2)c(-c2ccco2)n1`, the Potency was 14.1 µM (active).

For `O=C(NC(=S)Nc1cccc(Cl)c1N1CCCC1)c1ccc(-c2cccc([N+](=O)[O-])c2)o1`, the activity change, negative = inhibition was -8.07%.

On to `FC(F)Sc1ccc(N=C2NN=C(c3ccc4c(c3)OCCO4)CS2)cc1`, for which the activity change, negative = inhibition was -6.33%.

For `CC(C)Nc1nc(C#N)nc(NC(C)C)n1`, the Potency is 28.2 µM (active).

In the case of `COc1cc2cc(CN(Cc3nnnn3Cc3ccco3)C3CCCCC3)c(=O)[nH]c2cc1OC`, the Potency is 14.1 µM (active).

`O=C(NCC1CC1)c1ccc2nc(-c3ccoc3)c(-c3ccoc3)nc2c1`: the activity change, negative = inhibition is -15.5%.

Consider `CCOc1nc(C#N)nc(N2CCOCC2)n1`, for which the Potency is 5.01 µM (active).

On to `O=C(CNC(=O)c1ccccc1)OC(C(=O)Nc1cc(C(F)(F)F)ccc1Cl)c1ccccc1` (stereo not given), for which the activity change, negative = inhibition is -10.9% and -27.8%; the Potency was 5.01 µM (active).

Consider `CCCCNC(=O)C(CC)n1c(SCc2cccc(F)c2)nc2ccncc21` (stereo not given), for which the activity change, negative = inhibition is -13.4%.

For the molecule `Cc1cccc(Cn2cc(/C=C(/C#N)C(=O)Nc3cccc(Cl)c3)c3ccccc32)c1`, the activity change, negative = inhibition was -2.85%.

In the case of `CCOc1nc(C#N)nc(N2CCCCC2)n1`, the Potency was 2.51 µM (active) and 3.55 µM (active).

For `Cc1ccccc1OCC(=O)NCC(=O)OCc1ccc2ccccc2c1`, the activity change, negative = inhibition was -17.8%.

`CC(C)(C)OC(=O)NCc1nnc(-c2cc3ccccc3[nH]2)o1`: the activity change, negative = inhibition is 0.21%.

As for `NC(=S)N/N=C/c1ccc(-c2ccc(Cl)c(Cl)c2)o1`, the Potency is 2 µM (active).

As to `Cc1cccc(OCCn2c(CCNC(=O)C3CCCCC3)nc3ccccc32)c1`, the Potency was 0.891 µM (active).

On to `O=C(NCc1ccc2c(c1)OCO2)c1ccc2c(c1)N(Cc1cccc(Cl)c1)C(=O)c1ccccc1S2`, for which the activity change, negative = inhibition was 3.57%.

Take `NNC(=O)Cn1c(SCc2ccccc2)nc2ccccc21`: the activity change, negative = inhibition was 3.64%.

Take `CCN(CC)c1nc(C#N)nc(N(CC)CC)n1`: the Potency was 17.8 µM (active) and 14.1 µM (active).

As to `COc1ccc(-c2nn3c(-c4cc(C)[nH]n4)nnc3s2)cc1`, the activity change, negative = inhibition is -13.7%.

Consider `CC(C)(C)OC(=O)Cc1nnc(-c2nc3ccccc3[nH]2)o1`, for which the activity change, negative = inhibition is -0.371%.

As to `CCSc1nnc(NC(=O)/C=C/c2ccc3c(c2)OCO3)s1`, the activity change, negative = inhibition was -48.4%.
